Compound activity (PubChem)
This is a sample that favours compounds with a hit; in the whole collection about 1.5% have one here.
AID504770 = E. coli YBA685 growth inhibition, screen for V. cholerae RctB inhibitors; E. coli YBA685 rctB-dependent plasmid, OD600 growth, 3 h; active compounds read low; z-score (test concentration not listed); 0.27% of 130,000 active; AID 504770; in the data active = z-score below about -2, passing the limit was not always enough
Mtb MenB inh = blocks the Mycobacterium tuberculosis MenB enzyme | P9WNP5 | MenB enzyme assay, absorbance read-out | inhibition, % (concentration not given with the values) | 0.43% of 100,000 active; in the data active = inhibition above about 21%, passing the limit was not always enough
Polio RdRp inh = inhibitors of poliovirus RNA polymerase binding and polymerization. AID 588519. % elongation, % (compound at 16.7 µg/mL). P03300. poliovirus polymerase elongation, fluorescence polarization; active compounds read low. 0.66% of 150,000 active; in the data active = % elongation below about 90%
Target sequence (P03300 1749-2209 limits assumed): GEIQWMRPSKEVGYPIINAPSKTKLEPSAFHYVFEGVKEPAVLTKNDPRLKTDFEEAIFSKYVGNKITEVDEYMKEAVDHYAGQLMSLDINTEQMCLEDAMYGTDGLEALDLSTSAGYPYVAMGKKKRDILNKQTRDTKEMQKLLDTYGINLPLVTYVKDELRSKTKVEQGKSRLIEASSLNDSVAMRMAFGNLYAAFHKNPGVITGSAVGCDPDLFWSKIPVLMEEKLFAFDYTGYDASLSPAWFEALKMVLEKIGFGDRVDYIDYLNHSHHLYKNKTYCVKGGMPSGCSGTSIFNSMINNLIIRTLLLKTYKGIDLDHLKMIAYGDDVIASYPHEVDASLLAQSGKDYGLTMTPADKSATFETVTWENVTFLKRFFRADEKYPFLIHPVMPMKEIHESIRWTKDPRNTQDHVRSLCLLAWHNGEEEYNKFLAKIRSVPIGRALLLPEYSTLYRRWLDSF
MbtI inh = inhibitors of Mycobacterium tuberculosis siderophore enzyme MbtI; purified MbtI enzyme, fluorescence intensity read-out; inhibition, % (concentration not given with the values); AID 493033; 0.89% of 100,000 active; P9WFX0; in the data active = inhibition mostly above about 56%, no sharp cut-off; inactive = mostly below about 77%
A number is an active result; i = inactive; nt = no result shown.

SMILES	AID504770	Mtb MenB inh	Polio RdRp inh	MbtI inh
Oc1[nH]c2ccccc2c1C=NCCCN1CCOCC1	i	i	i	i
Cc1cccc(C)c1NC(=O)Cn1c(-c2ccc3c(c2)OCO3)cn(-c2ccccc2)c1=O	i	nt	nt	nt
COc1cc(SC)ccc1C(=O)N(C)C1CCN(C)CC1	i	i	-3.0	i
NC(=S)NN=C1C2CC3CC(C2)CC1C3	i	i	82	i
CN1c2ccccc2N(C)C1c1ccc(O)cc1	i	i	83	i
C=CCOc1ccc(C(=O)NC2CC(C)(C)NC(C)(C)C2)cc1	i	i	i	i
C=CCC1Cc2ccccc2C(C)N1 (centres undefined)	i	nt	nt	i
COc1cc(/C=N/NC(N)=O)cc2sc(=O)oc12	i	i	i	81
FC(F)(F)c1cccc(N2CCN(C(=S)Nc3ccc4c(c3)OCO4)CC2)c1	i	i	i	i
CC1(C)Cc2ccccc2C2=NNC(=O)C2=N1	i	i	84	i
Cc1nn(-c2ccccc2Cl)c2nc(-c3ccco3)cc(C(=O)NN)c12	i	i	88	i
COc1ccc(-c2nn(C)c3sc(C(=O)NCCN(C)C)cc23)cc1OC	nt	nt	60	nt
CN(C)C(=S)NC(=O)c1ccccc1	i	i	i	i
CC1CCCC(C)N1C(=O)COc1ccc(-c2nnco2)cc1 (centres undefined)	i	i	i	i
Cc1c(C)[n+]([O-])c2ccc3c(non3O)c12	-2.2	i	i	i
CC(C)(C)c1ccccc1NS(C)(=O)=O	i	i	i	i
O=c1[nH]nc(SCc2cn3ccccc3n2)c(=O)[nH]1	i	i	32	i
N#Cc1ccc(COC(=O)c2ccccc2-c2ncc(-c3ccccc3)o2)cc1	i	i	i	i
CCCn1c(SCc2ccccc2C#N)n[nH]c1=O	i	i	i	i
Cc1csc2nc(CSc3nnc(-c4ccccc4Cl)n3C3CCCC3)cc(=O)n12	i	i	i	i
CCOc1ccccc1NC(=O)c1ccccc1O	i	nt	i	i
CCCCN(C)C(=O)C1CCN(Cc2ccc(OCC)cc2)CC1	i	i	45	nt
CC1CN(c2nc(-c3cccs3)cc(C(F)(F)F)c2C#N)CC(C)O1 (centres undefined)	i	nt	nt	nt
COc1ccc(-c2ccc(CNCCN3CCOCC3)o2)cc1Cl	i	33	i	i
C=CCN1C(=O)/C(=C/c2ccco2)C(=O)NC1=S	i	i	i	86
SMILES	AID504770	Mtb MenB inh	Polio RdRp inh	MbtI inh
O=C(O)c1cc(-c2ccc(F)cc2)on1	i	47	i	nt
O=c1c(Cl)c(Cl)cnn1-c1ccc(C(F)(F)F)cn1	i	i	88	i
O=C(O)CC1C(=O)NC(=Nc2ccccc2)N1c1ccccc1 (centres undefined)	i	i	i	i
O=C1N(Cc2ccccc2)C(c2ccccc2)C1(F)F (centres undefined)	i	nt	i	i
CC1C/C(=N\NC(N)=O)CC(C)(C)C1 (centres undefined)	i	i	i	i
Cc1c(C(=O)NCCN(C)C)sc2nc(-c3ccc(F)cc3)cn12	i	nt	nt	nt
Cc1nc(-c2cccnc2)[nH]c(=O)c1CC1CC1	-3	nt	nt	nt
CSc1cccc(NC(=S)N(C)C)c1	i	i	i	74
NNC(=O)CSc1c(-c2cccs2)[nH]c2ccccc12	i	38	i	i
N#C/C(=C\c1ccc(O)c(O)c1)C(N)=S	nt	i	i	71
COc1ccc(CN(C)S(C)(=O)=O)cc1	i	i	i	i
CCn1cc(C(=O)O)c(=O)c2cnc(N3CCNCC3)nc21	-3.2	i	i	i
COc1ccc(S(=O)(=O)N=S(C)(=O)c2ccc(C)cc2)cc1 (centres undefined)	i	nt	nt	nt
O=C(c1ccc2c(c1)N(Cc1ccccc1)C(=O)c1ccccc1S2=O)N1CCOCC1 (centres undefined)	i	i	i	i
Cc1cc(=O)oc2cc(OCC(=O)O)ccc12	i	i	i	i
CC(=O)Nc1ccc(OCC(O)CN2CCCC2)cc1 (centres undefined)	i	nt	nt	nt
C=CCN1C(=O)NC(=O)/C(=C/c2ccco2)C1=O	i	i	i	98
CCn1cc(C(=O)NCC(C)C)c(=O)c2cc(F)c(N3CCN(C(=O)c4ccco4)CC3)cc21	i	i	i	i
Cc1nc2cc3ccccc3cc2c(=O)n1CCCNC1CCCCC1	i	i	90	nt
CCn1cc(C(=O)NN)c(=O)c2cc(F)c(N3CCCC3)cc21	i	i	i	i
O=C1CCCN1C(=O)CSc1nnc2sc3ccccc3n12	i	i	i	i
CCOC(=O)N1CCC(NC(=O)CNC(=O)c2ccco2)CC1	-2.7	nt	nt	i
COc1ccc(CC2SC(=Nc3ccc(Br)cc3)NC2=O)cc1 (centres undefined)	i	nt	nt	nt
O=C(O)Cc1ccc(NCc2ccc(Br)cc2)cc1	i	i	i	66
O=C(O)C(O)C(O)c1nc2cc3ccccc3cc2[nH]1 (centres undefined)	i	i	i	nt
SMILES	AID504770	Mtb MenB inh	Polio RdRp inh	MbtI inh
O=c1c2c(-c3ccccc3)csc2nc2n1CCC2	i	i	i	nt
CC(C)(C)OC(=O)N1CCC(c2nc3c(nnn3Cc3ccccc3Cl)c(=O)[nH]2)CC1	i	i	i	i
COc1ccc(CC(=O)n2[nH]c(=O)cc(C)c2=O)cc1OC	i	i	i	56
CCOc1ccc(N(CC)C(=O)CCc2nc(-c3ccc(OC)cc3)no2)cc1	i	nt	nt	nt
Cc1ccc(N(CC(N)=O)C2SC(=O)N(c3ccccc3)C2=O)cc1 (centres undefined)	i	i	i	i
CC(C)Cc1nn2c(=O)cc(COC(=O)c3ccc4c(c3)OCO4)nc2s1	nt	nt	73	nt
S=C=NCCn1ccc2ccccc21	-3.8	i	i	93
COCc1nn2cc(-c3ccc(Br)cc3)nc2s1	i	i	i	i
Nc1ccc2c(c1)ncn2C1CCCCC1	i	i	85	i
O=C1C=CC(=O)N1Cc1cccs1	-4.2	nt	nt	nt
CC1C(=O)NN=C1C(=O)N/N=C\c1cccnc1 (centres undefined)	i	35	i	i
CCC(C(=O)NC1CCCC1)N(C(=O)Cn1nnc(-c2ccc(C)cc2)n1)c1ccc2c(c1)OCCO2 (centres undefined)	i	33	i	i
c1ccc2sc(N3CCOCC3)nc2c1	i	nt	nt	nt
CC1=C/C(=N\S(=O)(=O)c2ccccc2)C=CC1=O	i	i	i	101
COC(=O)C(C)N(C#N)c1nc(C)cc(C)n1 (centres undefined)	i	nt	nt	i
CCOc1ccc(S(=O)(=O)N=C2C=CC(=O)C=C2)cc1	i	i	i	93
CCc1ccc(C(=O)NCc2ccc3c(c2)OCO3)cc1	i	i	i	i
C=C(C)CSc1n[nH]c(=S)s1	i	i	i	i
COc1cccc(C2N(Cc3ccccc3)C(=O)C2(F)F)c1OC (centres undefined)	i	nt	89	i
CC[n+]1c(-c2ccccc2)c2cc(N)ccc2c2ccc(N)cc21	i	i	75	i
CC(C)c1ccc(N2C(=O)Cc3c2nc(N)c2c(N)nc(N4CCCC4)c(C#N)c32)cc1	i	i	i	i
CC1CC(OCC(O)CN)CC(C)(C)C1 (centres undefined)	-2.2	i	i	i
O=C(c1ccc2c(c1)N(Cc1ccc(Cl)cc1)C(=O)c1ccccc1S2=O)N1CCOCC1 (centres undefined)	nt	nt	73	nt
COc1ccc(C(=O)n2ncc(C#N)c2N)cc1	i	i	i	i
